# Measurements: PubChem BioAssay AID1236 (Emory University Molecular Libraries Screening Center, 2008)
# Hit rate of the full screen: of about 220,000 compounds, about 800 (0.36%) were called active. Only a selection was taken, and actives are over-represented in it overall. Unmarked numbers belong to inactive results.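 The calls were made as follows: active = inhibition above about 50% (limit read from the data); inactive = the rest.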
# Tested on: calpain II (m-calpain), Sus scrofa
# Assay: m-calpain protease activity blockers – biochemical, fluorogenic peptide substrate, 1536-well, primary screen (AID 1236)
# Details: purified calpain II, 30 min, at 16 µM, hits give high values
row,SMILES,inhibition
1,CCN(CC(=O)NCCc1ccccc1)S(=O)(=O)c1ccccc1,13.4%
2,CCOc1cc(/C=N/O)cc(Br)c1OC,2.94%
3,Nc1nc(-c2sc3nc4c(cc3c2N)CCCC4)nc(N2CCOCC2)n1,-253%
4,O=C(NC(=S)Nc1cccc2c(O)cccc12)c1cccc(Br)c1,-4.46%
5,O=C(CN(c1cccc(Cl)c1)S(=O)(=O)c1ccccc1)NN=C1CCCC1,-9.25%
6,S=C(NCCc1ccccc1)Nc1ccccc1,16%
7,S=c1[nH]nc(-c2cccs2)n1/N=C/c1cn(-c2ccccc2)nc1-c1ccc(Cl)cc1,-33.4%
8,CC(=O)N1C(C)c2ccccc2C(C)(C)CC12CCCCC2 (centres undefined),10.1%
9,O=C(Cn1nnc(-c2ccccc2)n1)NCc1ccccc1,8.33%
10,O=c1cc(N2CCCCC2)c(-c2ccccc2)nn1Cc1cccc(F)c1,55.9% (active)
11,CCc1ccc(OCC(=O)OCC(=O)c2c(N)n(C)c(=O)n(C)c2=O)cc1,4.26%
12,CCOc1cc(/C=N/NC(=O)OC)ccc1OCCSc1ccc(Cl)cc1,-7.99%
13,O=C(Nc1ccc(S(=O)(=O)Nc2nccs2)cc1)c1cc(-c2ccncc2)nc2ccccc12,-37.6%
14,O=c1cc(CSc2ccc(Cl)cc2)nc(N2CCOCC2)[nH]1,-33.8%
15,FC(F)(F)c1nnc2ccc(N3CCN(c4ccccc4)CC3)nn12,8.02%
16,CC(C)(C)c1ccc(CCC2OCC(CN3CCOCC3)O2)cc1 (centres undefined),-40.5%
17,O=P(O)(CP(=O)(c1ccccc1)c1ccccc1)c1ccccc1O,-11.7%
18,CCn1c(SCC(=O)Nc2ccc(S(=O)(=O)Nc3onc(C)c3C)cc2)nnc1-c1ccccc1,-78.3%
19,CCCc1cc(-c2n[nH]c(=S)n2CC)c2ccccc2n1,-40.7%
20,NCCCC[C@@H]1NC(=O)[C@H](CCC(=O)O)NC(=O)c2cc([N+](=O)[O-])cc(I)c2NCC[C@@H](C(N)=O)NC1=O,-13.1%
21,CSCc1cc(N(C)C)nc(SCc2ccc(Cl)cc2Cl)n1,8.94%
22,O=C(Cn1cncn1)N/N=C/c1c2ccccc2cc2ccccc12,-113%

row,SMILES,inhibition
1,Cc1cccc(NC(=S)N(CCN(C)C)C(C)c2ccco2)c1 (centres undefined),-1.81%
2,COc1ccccc1N1CCN(C(=O)CSc2ncnc3c2cnn3-c2ccc(C)c(C)c2)CC1,-19.6%
3,O=C(c1ccccc1)N1CCN(c2ccc([N+](=O)[O-])c(NCc3ccco3)c2)CC1,54.3% (active)
4,N=c1oc2ccccc2cc1C(=O)N/N=C/c1ccccc1,14.5%
5,O=C(Nc1ccccc1Cl)O/N=C(/c1ccccc1)c1ccccn1,-15.9%
6,CC(=O)c1ccc(NC(=S)N(Cc2ccccc2)C(C)C2CC2)cc1 (centres undefined),69.5% (active)
7,NC(N)=N/N=C/c1ccc(OCc2ccc(Cl)cc2Cl)cc1,61.9% (active)
8,Cc1ccc2[nH]cc(CCNC(=O)c3ccc([N+](=O)[O-])cc3)c2c1,9.36%
9,Cc1cc(C(=O)CCl)c(C)n1CC1COc2ccccc2O1 (centres undefined),-16.6%
10,CC(=O)c1ccc(NC(=O)C2CC(=O)Nc3nc4ccccc4n32)cc1 (centres undefined),-19.9%
11,S=c1[nH]nc(Nc2ccccc2)s1,31.7%
12,CCN(CCCNC(=O)CCn1c(=O)[nH]c2ccsc2c1=O)c1ccccc1,64.7% (active)
13,CC(C)NC(=S)NN=C1CCCCCCCCCCC1,54.9% (active)
14,CC(C)N(Cc1ccccc1)C(=S)Nc1ccc(OC(F)F)cc1,18.2%
15,CCNC(=S)N1CCN(C(=O)c2ccco2)CC1,-6.94%
16,COc1ccc(OCC(=O)NNC(=O)c2cccc(C)c2)cc1,1.17%
17,O=C(NCCNc1ccc([N+](=O)[O-])cc1)c1cccc2c(Br)cccc12,-5.43%
18,COC(=O)Cc1c(O)ccn(Cc2cccc(C(F)(F)F)c2)c1=O,-20.3%
19,O=C(c1ccc2c(c1)OCO2)N1CCN(C(=O)c2ccco2)CC1,14.3%
20,COc1ccc(CN2CCCCC2C)cc1OC (centres undefined),-66%
21,CCOc1ccc(/C=N/OCC(=O)NCc2cccs2)cc1,3.21%
22,O=C(Cn1nnc(-c2ccccc2)n1)N/N=C/c1ccc(-c2ccc(Cl)cc2)o1,-60.4%
